In PubChem BioAssay AID588342 (National Center for Advancing Translational Sciences (NCATS), 2011):
Hit rate of the full screen: of about 360,000 compounds, about 25,000 (6.9%) were called active. Roughly 9% stayed inconclusive and do not appear here. What follows is part of a selection rich in actives, with near analogues and random picks from the rest. Values without a mark were called inactive. The call rests on the fitted dose curve; in most records, active means well fitted inhibition curve with a large enough effect; inconclusive means small, poorly fitted or top-dose-only effect; inactive means flat fitted curve, though single readings scatter.

Target: Luciferin 4-monooxygenase (Photinus pyralis) (UniProt P08659)
Assay: qHTS profiling assay for firefly luciferase inhibitor/activator using purifed enzyme and Km concentrations of substrates (counterscreen for miR-21 project); further: nearly all actives have a fitted effect of over 55% in size;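 on activity change, negative = inhibition: plate controls were vehicle for no effect and reference inhibitor for full effect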
Settings: purified FLuc, luminescence inhibition; series mostly up to 57.5 µM; activity change, negative = inhibition: at the top concentration
How it was run: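 Biochemical qHTS of compounds, final roughly 60 µM downward over six points, against 10 nM purified firefly luciferase using Km concentrations of substrates (10 uM D-luciferin, 10 uM ATP) in Tris acetate pH 7.5 buffer; luminescence output.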
Potency means the concentration at half of the fitted maximal effect.

Chain of Luciferin 4-monooxygenase (Photinus pyralis) (P08659 whole entry, looked up): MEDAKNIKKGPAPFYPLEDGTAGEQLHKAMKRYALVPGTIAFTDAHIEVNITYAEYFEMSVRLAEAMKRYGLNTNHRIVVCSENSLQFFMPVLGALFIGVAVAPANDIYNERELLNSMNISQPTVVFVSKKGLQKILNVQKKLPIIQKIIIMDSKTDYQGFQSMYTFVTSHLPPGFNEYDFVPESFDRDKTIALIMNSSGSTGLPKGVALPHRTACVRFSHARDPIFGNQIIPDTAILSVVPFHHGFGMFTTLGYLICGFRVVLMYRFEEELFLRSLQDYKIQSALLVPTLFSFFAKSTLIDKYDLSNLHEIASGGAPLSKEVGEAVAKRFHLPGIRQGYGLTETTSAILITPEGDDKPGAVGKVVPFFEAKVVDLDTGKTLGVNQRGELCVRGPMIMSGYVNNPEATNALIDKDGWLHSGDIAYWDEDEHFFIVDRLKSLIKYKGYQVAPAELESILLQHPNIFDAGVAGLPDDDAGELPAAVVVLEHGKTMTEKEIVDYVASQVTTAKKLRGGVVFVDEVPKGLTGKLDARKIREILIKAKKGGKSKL

| SMILES | activity change, negative = inhibition [%] | Potency |
| --- | --- | --- |
| O=S(=O)(Nc1ccccc1Br)c1cccs1 | -2.09 |  |
| CSCCC(NC(=O)c1ccco1)C(=O)Nc1cc(C)ccn1 (stereo not given) |  | 15.1 µM (active) |
| COc1cc(OC)cc(C(=O)NNC(=O)CCOc2ccccc2OC)c1 | 4.07 |  |
| COc1cccc(NC(=O)CS(=O)(=O)c2cn(CC(=O)N3CCOCC3)c3ccccc23)c1 | -3.28 |  |
| COc1ccc2nc(Nc3nc(-c4ccncc4)cs3)sc2c1 |  | 1.51 µM (active) |
| CCOc1cc(NC(=S)NCCCOC)c(OCC)cc1NC(=O)c1ccco1 | 0.523 |  |
| C=CCc1c(C)nc2cc(-c3ccccc3)[nH]n2c1=O |  | 6.01 µM (active) |
| CCOc1ccc(N/C=C/C(=O)c2cc(OC)c(OC)c(OC)c2)cc1 |  | 13.5 µM (active) |
| COc1cccc(-c2nnc3n(CCc4ccccc4)c(=O)c4ccccc4n23)c1O | -4.13 |  |
| CCOc1ccc(NC(=O)C(=O)NCCc2csc3nc(-c4ccccc4F)nn23)cc1 | 3.81 |  |
| CC(=O)Nc1cc(C(=O)NCc2ccc(F)cc2Cl)ccc1Sc1ccc(Cl)cc1 | -11.1 |  |
| COc1ccc(N2CCN(C3=NS(=O)(=O)C(c4cccc(Br)c4)=C3C)CC2)cc1 | 5.84 |  |
| C=CCN(CC=C)S(=O)(=O)c1ccc(C(=O)Nc2sc3c(c2C(N)=O)CCCCC3)cc1 | -4.48 |  |
| O=C(CSc1nc2ccccc2c(=O)n1-c1ccc(F)cc1)NC1CC1 | 0.482 |  |
| Cc1cc(C(F)(F)F)n2ncc(-c3ccccc3)c2n1 | 2.87 |  |
| Cc1cccc(-n2ccnc2SCC(=O)Nc2cc(C(F)(F)F)ccc2Cl)c1 | -5.71 |  |
| O=C(Oc1ccc(-c2nnco2)cc1)c1ccc(F)c(S(=O)(=O)N2CCOCC2)c1 | 4.2 |  |
| COc1ccc(N(Cc2ccccc2)S(=O)(=O)c2cccc(C(=O)O)c2)cc1 | 1.17 |  |
| CC(=O)N1CCCc2cc(S(=O)(=O)N3CCC(C(=O)NCc4ccc(F)cc4)CC3)ccc21 | -4.77 |  |
| O=c1c2ccccc2ccc2ccc(P(=O)(O)O)cc12 | 2.5 |  |
| COc1ccccc1CCC(=O)NNC(=O)c1ccncc1 | 0.895 |  |
| CCOC(=O)c1cc2c(=O)n3ccccc3nc2n(Cc2ccco2)c1=NC(=O)c1ccc(F)cc1 | -0.239 |  |
| Cc1ccc2oc(=O)c3cnn(CC(=O)N4CCN(c5cccc(Cl)c5)CC4)c3c2c1 | 0.67 |  |
| COc1ccc(OC)c(CNC(=O)CN2C(=O)CCn3nc(-c4cn(C)c5ccccc45)cc32)c1 | 0.0113 |  |
| Nc1nnc(SCC(=O)NCC(=O)Nc2ccc(F)c(F)c2F)s1 | -0.673 |  |
| O=C(CCS(=O)(=O)Cc1ccccc1)Nc1ccc2c(c1)OCCO2 | -1.15 |  |
| CCOc1ccc(S(=O)(=O)Nc2nccs2)cc1 | -0.677 |  |
| O=C(O)c1ccc(N/N=C/c2cn(-c3ccccc3)nc2-c2cccs2)cc1 |  | 0.107 µM (active) |
| COc1ccc(-c2nn(-c3ccccc3)cc2/C=C\C(=O)Nc2ccc(C(=O)O)cc2)cc1 |  | 15.1 µM (active) |
| CSc1ccc(NC(=O)/C=C/C(=O)O)cc1 | -17.2 |  |
